Whole data set: some 33,000 sequences, median “E-score (-0.5 to 0.5)” near -0.04, cut for the highest 2% near 0.36. The sample as a whole holds a higher share of the highest values than the screen did.
molecular target: T1, Hmlalpha2 (UniProt P0CY09); assay: PBM E-score (8-mer binding enrichment) (E-score (-0.5 to 0.5)); higher = stronger / more preferred TF binding; conditions: protein concentration: 200 nM; construct: GST-full length
T1 sequence: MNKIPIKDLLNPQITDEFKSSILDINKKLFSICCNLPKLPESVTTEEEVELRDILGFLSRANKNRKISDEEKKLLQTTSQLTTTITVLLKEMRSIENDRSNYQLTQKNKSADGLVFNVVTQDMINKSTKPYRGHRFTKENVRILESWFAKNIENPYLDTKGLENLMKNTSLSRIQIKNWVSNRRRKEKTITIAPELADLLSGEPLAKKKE
Description: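 Universal 'all 10-mer' protein binding microarrays (Agilent AMADID 015681) probed with GST-tagged S. cerevisiae TFs (full-length or DBD) made by in vitro transcription/translation (PURExpress), about 100-200 nM. Bound TF was detected with fluorescent anti-GST. Each ungapped 8-mer (which stands for itself and its reverse complement) is scored by the PBM enrichment score (E-score), a modified Wilcoxon-Mann-Whitney statistic from -0.5 to +0.5, computed with the Universal PBM Analysis Suite. Scale: above 0.35 generally sequence-specific binding.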

Point of comparison: AGTAATCA, “PBM E-score” value 0.199. Against it:
- ACACATGA — higher, 0.304
- TAACATTA — higher, 0.331
- TAACATGA — higher, 0.462
- AAACATGA — higher, 0.388
- ACACATGT — higher, 0.394
- CAACATGC — higher, 0.398
- GAACATGC — higher, 0.272
- AAACATCA — higher, 0.278
- AAACATAA — higher, 0.348
- ACTAACCC — lower, 0.0236
- CAAGGGTC — lower, -0.199
- CCACACAG — lower, -0.0322
- ATGCGTTG — higher, 0.205
- GACTGACC — lower, -0.192
- GAGGTCAA — lower, -0.0488
- GTGAAGAA — lower, 0.181
- CCCAAACG — lower, -0.123
- ACAACTCA — lower, 0.194
- AGAATAGC — lower, -0.15
- AGTGCCAC — lower, -0.215
- CAGGAGCC — lower, -0.225
- CTCCCTCC — lower, -0.389
- CTTACACA — higher, 0.408
- CTTACTCA — lower, -0.0475
- GTTACAAA — higher, 0.303
- GTTACACA — higher, 0.435
- GTCACACA — lower, 0.15
- CTCACACA — lower, 0.114
- GCAAAACA — lower, 0.135
- CCCTTGCC — lower, -0.285
- TAACCGCA — lower, 0.0481
- AGACTCAT — lower, -0.0539
- TAATTAGA — lower, 0.167
- CAATTACC — lower, 0.0295
- CAATTACG — higher, 0.349
- TACTTACA — higher, 0.379
- CAATTACA — higher, 0.445
- TAATTATA — higher, 0.245
- TAATTACA — higher, 0.462
- AAATTACA — higher, 0.424
- GACTTACA — higher, 0.274
- CACTTACA — higher, 0.281
- AAATTACT — higher, 0.209
- AAATTACG — higher, 0.309
- CACCGCTA — lower, -0.0146
- CGAATTCA — lower, -0.0293
- AATGTAGT — higher, 0.249
- GGGGCCTA — lower, -0.31
- GCCGCGGC — lower, -0.242
- CCGCGATC — lower, -0.238
- AATTCTGC — lower, -0.061
- GAATTACC — lower, 0.107
- GAATTATA — lower, 0.113
- GAATTACA — higher, 0.444
- CTTGCTTC — lower, 0.0506
- GTCATCGA — lower, -0.0402
- AATTACGC — higher, 0.431
- ATTTACGC — higher, 0.347
- AATTACGG — lower, -0.0144
- AATTACGT — higher, 0.382
- CTTTACGA — lower, 0.185
- CATTACGC — higher, 0.321
- CTTTACGC — higher, 0.42
- AATTACGA — higher, 0.338
- GATTACGC — higher, 0.345
- AATAACTG — lower, 0.0798
- CCACTAGC — lower, -0.111
- AATACCCT — lower, -0.0975
- TCATTCCA — lower, -0.147
- CGTAATCC — higher, 0.309
- CGTAATTA — higher, 0.389
- CGTAATTC — higher, 0.321
- CGTAATCA — higher, 0.367
- GGTAATTA — higher, 0.25
- ACTGCTTG — lower, -0.00682
- AACGAAGT — lower, 0.0804
- ACAGCAGC — lower, 0.0712
- AACGCGTA — higher, 0.359
- TACGCGCA — higher, 0.252
- CACGCGTG — higher, 0.374
- TACGCGTA — higher, 0.409
- CACGCGTA — higher, 0.277
- GACGCGTA — higher, 0.383
- CACGCGTC — lower, 0.174
- AACGCGTG — higher, 0.336
- TACGCGGA — higher, 0.312
- CCCCCGTA — lower, -0.247
- AATGGAGT — lower, -0.0239
- AACTCTAA — lower, 0.0318
- CCTTGATC — lower, -0.0105
- GATGTACA — higher, 0.379
- CCTGTACA — higher, 0.304
- CATGTACA — higher, 0.458
- GATGTACC — lower, 0.135
- TCAGTACA — higher, 0.227
- AATGTACC — lower, 0.166
- TATGTACA — higher, 0.429
- GGTGTACA — higher, 0.211
- CATGTACC — higher, 0.287
- AATGTACA — higher, 0.366
- TCTGTACA — higher, 0.258
- AATGTACT — lower, 0.186
- GCTTTGAC — lower, 0.074
- GCGCACAC — lower, -0.189
- GTCAAGAC — lower, -0.135
- ATCACTGG — lower, -0.0104
- TATCTGGA — lower, -0.16
- GGTCCCTA — lower, -0.0695
- CCTGAATC — lower, -0.0621
- CATGTACG — higher, 0.372
- CCTGTACG — lower, 0.0613
- AATGTACG — lower, 0.108
- CGGTAGAA — lower, -0.175
- ATCATGTA — higher, 0.472
- GTAATGTA — higher, 0.413
- GTCATGGA — lower, -0.188
- CTAATGTA — higher, 0.262
- CTCATGTA — higher, 0.454
- ATCATGTG — higher, 0.209
- ATAATGTA — higher, 0.273
- CTCATGGA — lower, -0.142
- GTCATGTA — higher, 0.442
- CTCATGTC — higher, 0.295
- ATCATGTC — higher, 0.351
- GTCATGCA — lower, 0.133
- CGCATTAC — higher, 0.214
- ATGCGTTC — lower, 0.122
- CGAGGCAA — lower, 0.126
- AACCTCTC — lower, -0.275
- TACAACAA — higher, 0.343
- GCCCCTCC — lower, -0.277
- TCGCCTCA — lower, -0.118
- CATACACC — lower, -0.076
- GATACACA — higher, 0.214
- CATACACA — higher, 0.336
- TATATACA — higher, 0.389
- TACACAGA — higher, 0.424
- GACACAGA — lower, -0.00939
- CATACACG — higher, 0.398
- GATATACA — higher, 0.339
- AATATACA — higher, 0.34
- CACACAGA — higher, 0.221
- TATACACA — higher, 0.437
- TATACAGA — higher, 0.251
- CTAAGATC — lower, -0.0578
- GGTGAGTA — lower, 0.135
- AAAGCGAA — lower, -0.132
- GCCATCTA — lower, -0.19
- ACTCCACA — lower, 0.0494
- GACGGTCA — lower, -0.196
- ATAGACTG — lower, -0.0652
- TACACACA — higher, 0.43
- GACACAAA — lower, 0.14
- CACACAAA — lower, 0.126
- CACACACG — higher, 0.279
- CACACACA — higher, 0.228
- TACACAAA — higher, 0.431
- ACAGATGC — lower, -0.0548
- ACTCCCAC — lower, -0.352
- GGCGGGAC — lower, -0.194
- TAACGCCA — lower, 0.0809
- GTCTTGTA — higher, 0.306
- AGCTTGTC — lower, 0.133
- ATCTTGTG — lower, -0.0105
- ACCTTGTA — higher, 0.402
- ATCTTGTA — higher, 0.383
- GCCTTGTA — higher, 0.33
- AGCTTGTG — lower, 0.11
- AGCTTGTA — higher, 0.379
- CCCTTGTA — higher, 0.328
- CGGTCCCC — lower, -0.347

— the supplement of paper PMC3334620
